Assay [1] is described as follows: rapamycin-like changes in RPL19A-GFP expression – cell-based, S. cerevisiae, multiplex flow cytometry, primary screen (AID 1862; in the data active = percent of DMSO control GFP below about 86%;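 note: lower values mimic rapamycin by blocking the RPL19A rise seen in DMSO cells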). The following applies: S. cerevisiae RPL19A-GFP strain, flow cytometry fluorescence, 3 h; at 10 µM; stronger effect = lower value. On the technique in general: A flow cytometer gives signals particle by particle.
Assay [2] can be described thus: TOR pathway GLN3 branch reporter MEP2-GFP changes – S. cerevisiae, multiplex flow cytometry, primary screen (AID 1867;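 active = GFP response, as percent of the DMSO control, above the screen-wide mean plus 3 SD, about 139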;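 note: median GFP channel fluorescence of barcode-gated MEP2-GFP cells measured by flow cytometry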). The settings on record: S. cerevisiae MEP2-GFP strain, 3 h, at 10 µM, stronger effect = higher value, 100% means same as DMSO wells.
Assay [3] in a line: TOR pathway RTG branch CIT2 reporter changes – S. cerevisiae, GFP fusion, multiplex flow cytometry, primary screen (AID 1870;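 active = percent response above a set limit, the screen-wide mean plus 3 SD, cut at about 130% in these data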;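 note: barcoded CIT2-GFP strain pooled with four other GFP strains with rapamycin as positive control; median GFP fluorescence per well over plate mean of DMSO wells so 100% = DMSO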). The settings on record: S. cerevisiae CIT2-GFP expression, 3 h, at 10 µM, stronger effect = higher value.
The nature of assay [4]: TOR pathway LAP4-GFP level changes – S. cerevisiae, multiplex flow cytometry, primary screen (AID 1873;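 active = GFP signal, as percent of the solvent control, above the screen mean plus 3 SD, about 149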). The following applies: S. cerevisiae LAP4-GFP expression, 3 h, at 10 µM, stronger effect = higher value.
The nature of assay [5]: yeast AGP1-GFP level changes, GLN3 branch – cell-based, multiplex flow cytometry, S. cerevisiae, primary screen (AID 1887;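 active = GFP signal above the screen-wide mean plus 3 SD, that is over about 124.5% of the solvent control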;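 note: AGP1-GFP fusion strain of S. cerevisiae within a five-strain barcoded multiplex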). The following applies: 3 h, at 10 µM, stronger effect = higher value.
A short description of assay [6]: reduced mouse 2C T cell binding to pMHC/ICAM-1 vesicles – MLPCN validation set, flow cytometry, LFA-1/ICAM-1 modulator project, pilot screen (AID 2523;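 active = response below a set limit, under 55% cells CD8-positive and vesicle-bound, and CD8 cells' 90th-percentile brightness under 279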;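 for vesicle binding response: mean PE anti-B7-1 fluorescence of CD8+ cells relative to row control; 100% = QL9-loaded vesicles with DMSO vehicle in the same plate row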). The settings on record: 2C mouse CD8+ T cells, at 7 µM, stronger effect = lower value; double positive events: measured here: CD8+/vesicle+ event percentage.
Assay [7] deals with Integrin beta-1 (Homo sapiens) + Integrin alpha-4 (Homo sapiens) (UniProt P13612+P05556). The assay is described as follows: alpha4beta1 integrin LIBS antibody binding reduction – U937 cells, HUTS-21 mAb, flow cytometry, validation set, VLA-4 allosteric modulator project, pilot screen (AID 2674;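 active = inhibition above 50%, about 3 SD of the validation set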;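 note: antibody binding induced by the VLA-4 ligand LDV present at three times its Kd; 0% = LDV ligand with antibody and no compound and 100% = antibody without LDV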). The settings on record: HUTS-21 LIBS mAb binding, at 6.7 µM, stronger effect = higher value, binding induced by LDV ligand.
Integrin beta-1 (Homo sapiens) + Integrin alpha-4 (Homo sapiens), sequence (P05556 whole entry, looked up): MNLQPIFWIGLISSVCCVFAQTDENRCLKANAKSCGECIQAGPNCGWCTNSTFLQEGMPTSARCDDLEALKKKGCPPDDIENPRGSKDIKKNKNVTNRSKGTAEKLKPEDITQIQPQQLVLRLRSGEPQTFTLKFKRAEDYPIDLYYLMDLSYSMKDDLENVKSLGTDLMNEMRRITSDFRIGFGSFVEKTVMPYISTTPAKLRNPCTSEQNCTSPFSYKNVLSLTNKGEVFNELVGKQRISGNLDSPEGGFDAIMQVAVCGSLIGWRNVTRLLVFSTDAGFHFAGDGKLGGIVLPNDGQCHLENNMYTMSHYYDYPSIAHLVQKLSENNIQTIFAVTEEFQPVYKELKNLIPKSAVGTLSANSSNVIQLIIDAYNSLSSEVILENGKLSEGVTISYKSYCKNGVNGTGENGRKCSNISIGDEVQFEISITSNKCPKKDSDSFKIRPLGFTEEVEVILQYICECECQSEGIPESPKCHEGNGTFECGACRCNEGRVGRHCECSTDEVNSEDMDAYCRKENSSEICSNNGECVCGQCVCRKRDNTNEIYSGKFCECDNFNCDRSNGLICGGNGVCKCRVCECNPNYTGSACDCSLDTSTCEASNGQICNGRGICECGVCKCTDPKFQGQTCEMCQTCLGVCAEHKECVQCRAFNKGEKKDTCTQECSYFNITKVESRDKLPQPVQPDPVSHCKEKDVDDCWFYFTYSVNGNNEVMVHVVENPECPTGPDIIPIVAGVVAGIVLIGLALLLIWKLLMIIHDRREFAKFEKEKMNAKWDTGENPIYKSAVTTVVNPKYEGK
Integrin beta-1 (Homo sapiens) + Integrin alpha-4 (Homo sapiens), sequence (P13612 whole entry, looked up): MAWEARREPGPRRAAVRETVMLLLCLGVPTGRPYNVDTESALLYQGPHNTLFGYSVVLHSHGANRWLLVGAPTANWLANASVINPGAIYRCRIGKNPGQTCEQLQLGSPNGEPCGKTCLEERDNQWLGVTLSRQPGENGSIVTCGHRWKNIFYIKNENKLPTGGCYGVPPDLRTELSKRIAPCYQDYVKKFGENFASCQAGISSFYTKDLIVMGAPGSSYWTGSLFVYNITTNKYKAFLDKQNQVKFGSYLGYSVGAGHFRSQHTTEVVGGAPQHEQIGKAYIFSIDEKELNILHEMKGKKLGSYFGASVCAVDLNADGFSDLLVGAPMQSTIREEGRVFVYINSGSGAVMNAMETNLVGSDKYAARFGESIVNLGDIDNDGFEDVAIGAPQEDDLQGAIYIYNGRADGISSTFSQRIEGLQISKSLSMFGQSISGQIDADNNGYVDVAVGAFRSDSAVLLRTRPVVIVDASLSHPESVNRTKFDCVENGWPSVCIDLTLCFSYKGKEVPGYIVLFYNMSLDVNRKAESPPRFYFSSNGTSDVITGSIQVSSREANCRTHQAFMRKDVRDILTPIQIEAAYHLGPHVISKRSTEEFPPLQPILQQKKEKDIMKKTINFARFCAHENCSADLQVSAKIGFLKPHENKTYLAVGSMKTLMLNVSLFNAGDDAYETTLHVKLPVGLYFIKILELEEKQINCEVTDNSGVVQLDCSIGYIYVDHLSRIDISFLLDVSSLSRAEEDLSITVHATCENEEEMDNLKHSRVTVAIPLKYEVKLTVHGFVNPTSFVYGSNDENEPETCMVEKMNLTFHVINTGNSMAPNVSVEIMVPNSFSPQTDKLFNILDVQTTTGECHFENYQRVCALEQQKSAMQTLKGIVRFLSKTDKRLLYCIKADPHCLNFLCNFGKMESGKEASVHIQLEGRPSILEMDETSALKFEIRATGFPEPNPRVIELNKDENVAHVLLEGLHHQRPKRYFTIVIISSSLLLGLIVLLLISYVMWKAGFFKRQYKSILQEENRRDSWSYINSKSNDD

Assay [8] can be described thus: calorie-restriction mimetic ROS inhibitors, yeast – validation compound set, pilot screen (AID 2706;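 active = superoxide response below 65% of plate, a cut near 3 SD across the whole screen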;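 note: yeast exposed to compound for one week at 30 degrees C before staining; 100% = mean of all compound wells on the same plate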). The following applies: S. cerevisiae aging, superoxide DHE fluorescence; at 10 µM, stronger effect = lower value.
Assay [9] has as its target Beta-adrenergic receptor kinase 1 (Homo sapiens) (UniProt P25098). The assay is described as follows: GRK2 binders displacing RNA aptamer, biochemical, validation, human GRK2, bead flow cytometry (AID 488806;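 active = aptamer binding inhibition above 30%, about 3 SD of noise from non-fluorescent compounds; inactive = inhibition at or below 30%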). The settings on record: bead-bound GRK2, FAM-aptamer displacement, at 10 µM, stronger effect = higher value.
Assay [10] addresses AP-2 complex subunit beta (Homo sapiens) (UniProt P63010). The assay is described as follows: beta-arrestin/AP2 interaction blockers – biochemical, validation set, GST-AP2 beads, flow cytometry, pilot screen (AID 504541;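 active = inhibition above 54%, about 3 SD of non-fluorescent compounds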;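 note: AP2 carries R879A mutation and is captured from E. coli lysate; bead-bound FITC arrestin peptide fluorescence measuring arrestin peptide binding to AP2; 0% = DMSO wells and 100% = excess unlabeled arrestin peptide control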). The settings on record: FITC arrestin peptide, at 10 µM, stronger effect = higher value, AP2 beta2 appendage fragment, R879A mutant.
The nature of assay [11]: cytosolic pH regulators acting via V-ATPase – S. cerevisiae, pHLuorin, HTS validation (AID 504600; in the data active = response above about 15%;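 note: plate controls were DMSO for no effect and reference compound for full effect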). The settings on record: V-ATPase proton transport, at 10 µM, stronger effect = higher value.
Assay [12] relates to anti-desmoglein-3 scFv antibody binding to human DSG3. Kind of assay: blockers of pathogenic pemphigus antibody–desmoglein-3 binding – biochemical, validation compound set, bead-based, flow cytometry, pilot screen (AID 588368;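 active = binding below the plate cutoff, the plate median minus 3 SD, with a reading above zero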;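 note: signal is the median channel fluorescence of bead-bound GFP antibody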). The settings on record: Protein G beads, DSG3-Fc, scFv-GFP binding, at 10 µM, stronger effect = lower value.
Assay [13] can be described thus: Nile Red efflux blockade in pump-expressing yeast – validation compound set, multiplex, phenotypic, pilot screen (AID 588506;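 active = efflux inhibition above 0.42, the validation set average plus 4 SD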;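 note: Nile Red retained in cells so higher fluorescence means more efflux inhibition; 0 = negative control wells and 1 = enniatin B 25 µM full block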). The settings on record: S. cerevisiae pump-expressing triplex, Nile Red efflux flow cytometry; at 10 µM; stronger effect = higher value; the pumps come from Candida albicans.
The target of assay [14] is ATP-binding cassette sub-family B member 6 (Homo sapiens) (UniProt Q9NP58). Kind of assay: blockers of ABCB6-driven porphyrin uptake – K562-ABCB6 cells, flow cytometry, validation set, pilot screen (AID 588550;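 active = inhibition above the screen-wide mean plus 3 SD, about 51%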;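 note: 0% = DMSO wells and 100% = benzethonium chloride 70 µM positive control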). The following applies: K562-ABCB6 porphyrin accumulation, 1 h, at 10 µM, stronger effect = higher value.
ATP-binding cassette sub-family B member 6 (Homo sapiens), sequence (Q9NP58 whole entry, looked up): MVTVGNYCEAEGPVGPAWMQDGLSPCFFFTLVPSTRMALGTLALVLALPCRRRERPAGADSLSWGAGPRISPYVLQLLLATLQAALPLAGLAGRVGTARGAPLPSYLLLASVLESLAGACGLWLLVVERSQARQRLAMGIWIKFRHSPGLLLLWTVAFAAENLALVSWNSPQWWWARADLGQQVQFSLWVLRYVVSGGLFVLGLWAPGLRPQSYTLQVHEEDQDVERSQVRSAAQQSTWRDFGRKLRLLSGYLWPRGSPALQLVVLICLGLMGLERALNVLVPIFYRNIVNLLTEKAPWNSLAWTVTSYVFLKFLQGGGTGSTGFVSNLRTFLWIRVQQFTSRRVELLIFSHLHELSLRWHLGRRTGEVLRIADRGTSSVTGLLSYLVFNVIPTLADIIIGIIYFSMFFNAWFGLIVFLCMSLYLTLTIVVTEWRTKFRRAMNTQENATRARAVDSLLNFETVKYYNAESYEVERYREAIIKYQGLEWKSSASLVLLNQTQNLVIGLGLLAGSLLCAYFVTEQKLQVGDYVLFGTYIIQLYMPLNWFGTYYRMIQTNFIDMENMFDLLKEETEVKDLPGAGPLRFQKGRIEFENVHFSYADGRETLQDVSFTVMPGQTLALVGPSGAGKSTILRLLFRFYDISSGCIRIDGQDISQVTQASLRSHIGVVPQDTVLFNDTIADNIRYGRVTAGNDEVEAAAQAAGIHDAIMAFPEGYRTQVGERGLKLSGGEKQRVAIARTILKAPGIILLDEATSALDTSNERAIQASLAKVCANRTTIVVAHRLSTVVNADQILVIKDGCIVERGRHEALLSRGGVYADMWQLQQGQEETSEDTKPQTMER
Assay [15] in a line: AML differentiation inducers, ER-HoxA9 marrow cells – cell-based, GFP/MAC1 double positive, flow cytometry, validation set, primary screen (AID 588685).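 Note: compound exposure lasts four days before antibody staining and flow analysis; 0% = DMSO wells and 100% = 5 µM fulvestrant positive control.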 The following applies: stronger effect = higher value, normalized: vehicle 0, fulvestrant 100.

Each structure is given as a SMILES string. Results filed as inconclusive are left out. Calls of active or inactive are those of the source.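 Rule for the calls, unless noted: active = differentiation response of at least 50%, scaled between solvent and reference control, from cells with both markers; inactive = the rest.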

Beta-adrenergic receptor kinase 1 (Homo sapiens), sequence (P25098 whole entry, looked up): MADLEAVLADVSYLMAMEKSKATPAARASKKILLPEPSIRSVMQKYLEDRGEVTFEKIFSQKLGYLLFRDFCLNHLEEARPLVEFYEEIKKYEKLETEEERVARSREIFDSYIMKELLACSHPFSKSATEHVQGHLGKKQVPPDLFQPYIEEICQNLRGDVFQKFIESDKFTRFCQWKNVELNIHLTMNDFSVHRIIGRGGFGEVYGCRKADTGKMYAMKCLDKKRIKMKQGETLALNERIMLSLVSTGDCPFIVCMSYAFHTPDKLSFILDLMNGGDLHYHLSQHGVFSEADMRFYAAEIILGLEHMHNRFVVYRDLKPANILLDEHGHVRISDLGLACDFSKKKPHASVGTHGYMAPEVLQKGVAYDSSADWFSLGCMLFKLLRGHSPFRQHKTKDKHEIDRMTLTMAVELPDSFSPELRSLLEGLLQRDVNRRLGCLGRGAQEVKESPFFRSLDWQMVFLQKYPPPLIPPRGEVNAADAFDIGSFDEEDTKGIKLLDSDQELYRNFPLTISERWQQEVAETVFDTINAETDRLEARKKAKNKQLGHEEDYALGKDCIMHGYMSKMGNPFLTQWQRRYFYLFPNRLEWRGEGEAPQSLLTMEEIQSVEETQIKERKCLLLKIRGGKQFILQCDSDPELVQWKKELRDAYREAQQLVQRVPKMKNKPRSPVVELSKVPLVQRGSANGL
AP-2 complex subunit beta (Homo sapiens), sequence (P63010 whole entry, looked up, the tested form may be a part, one chain of several): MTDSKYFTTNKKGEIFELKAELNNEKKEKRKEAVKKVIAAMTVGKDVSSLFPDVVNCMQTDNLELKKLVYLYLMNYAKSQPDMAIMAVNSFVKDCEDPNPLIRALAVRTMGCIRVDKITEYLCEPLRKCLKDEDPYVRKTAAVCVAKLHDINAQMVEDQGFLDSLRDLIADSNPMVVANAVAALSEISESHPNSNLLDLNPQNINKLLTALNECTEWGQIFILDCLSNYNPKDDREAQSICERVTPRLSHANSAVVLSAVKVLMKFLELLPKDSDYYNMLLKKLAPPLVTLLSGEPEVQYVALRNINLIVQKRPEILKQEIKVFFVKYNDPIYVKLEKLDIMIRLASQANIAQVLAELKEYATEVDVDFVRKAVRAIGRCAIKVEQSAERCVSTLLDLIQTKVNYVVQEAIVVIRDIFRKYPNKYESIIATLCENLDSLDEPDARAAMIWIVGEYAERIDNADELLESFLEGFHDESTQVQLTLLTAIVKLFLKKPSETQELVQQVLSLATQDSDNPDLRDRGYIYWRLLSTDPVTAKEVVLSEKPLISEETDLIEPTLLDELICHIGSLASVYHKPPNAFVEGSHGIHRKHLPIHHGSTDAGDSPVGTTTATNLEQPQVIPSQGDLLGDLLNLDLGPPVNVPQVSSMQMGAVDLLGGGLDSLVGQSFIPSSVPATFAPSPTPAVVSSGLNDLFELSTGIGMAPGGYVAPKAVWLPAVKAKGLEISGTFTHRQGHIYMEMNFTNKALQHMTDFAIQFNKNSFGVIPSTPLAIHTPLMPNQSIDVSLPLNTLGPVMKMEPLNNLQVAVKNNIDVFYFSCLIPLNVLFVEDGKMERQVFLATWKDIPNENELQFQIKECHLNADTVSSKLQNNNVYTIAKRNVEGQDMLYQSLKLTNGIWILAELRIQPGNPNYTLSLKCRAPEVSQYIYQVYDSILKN

As a reminder, the inhibition is the drop in the measured response relative to a control, in per cent. As for `CO/N=C(\C(=O)N[C@@H]1C(=O)N2C(C(=O)O)=C(COC(C)=O)CS[C@H]12)c1csc(N)n1` (stereo in doubt), the percent of DMSO control GFP in [1] is 95.8% (inactive). The results for the GFP response vs DMSO in assay [2] and in assay [4] were 99.9% (inactive) and 90.3% (inactive), respectively. Also, in [3], the percent response of DMSO control was 94.9% (inactive). In [5], the GFP response, % of DMSO was 93.4% (inactive). Besides, the double positive events in assay [6] worked out at 61.1%. In addition, the vesicle binding response in assay [6] is 224% (inactive). Also, the inhibition was 5.36% (inactive) in assay [7], 2.47% (inactive) in assay [10] and 11% (inactive) in assay [14]. Also, in assay [8], the superoxide response (% of plate) is 93.9% (inactive). Moreover, the aptamer binding inhibition in assay [9] is 3% (inactive). Besides, the response in [11] is -3.75% (inactive). Moreover, in assay [12], the binding (% of control) was 97.5% (inactive). Further, the efflux inhibition (fraction of control) in assay [13] was -0.09 (inactive). Besides, in [15], the differentiation response is 6.26% (inactive).
On to `Cn1c2c(c(=O)[nH]c1=O)C(c1ccc(O)cc1)C1=C(N2)c2ccccc2C1=O` (stereo not given), for which the percent of DMSO control GFP in [1] was 99% (inactive). Besides, the GFP response vs DMSO in [2] is 97.9% (inactive); in [4], 87.3% (inactive). Further, the percent response of DMSO control in [3] is 101% (inactive). Further, the GFP response, % of DMSO in assay [5] was 94.6% (inactive). This compound also had a double positive events in assay [6] of 62.7%. In addition, in [6], the vesicle binding response was 228% (inactive). Further, the inhibition in assay [7] was -3.04% (inactive); in [10], 8.12% (inactive); in assay [14], 9% (inactive). For the same compound, in assay [8], the superoxide response (% of plate) was 92.2% (inactive). For the same compound, the aptamer binding inhibition in [9] was -2% (inactive). In assay [11], the response was -0.45% (inactive). In [12], the binding (% of control) is 96.9% (inactive). The efflux inhibition (fraction of control) in assay [13] is -0.01 (inactive). The differentiation response in assay [15] is 11.1% (inactive).
For the compound `O=C(O)c1cccnc1`, the percent of DMSO control GFP in assay [1] was 103% (inactive). In addition, the GFP response vs DMSO is 105% (inactive) in assay [2] and 101% (inactive) in assay [4]. Besides, the percent response of DMSO control in assay [3] is 96.9% (inactive). Also, in assay [5], the GFP response, % of DMSO was 105% (inactive). In assay [6], this compound yielded a double positive events of 54.3%. Further, in assay [6], the vesicle binding response is 137% (inactive). For the same compound, the inhibition in assay [7] was 13.8% (inactive); in assay [10], -4.36% (inactive); in [14], 16% (inactive). For the same compound, the superoxide response (% of plate) in [8] was 94.8% (inactive). In addition, the aptamer binding inhibition in assay [9] was 4% (inactive). In [11], the response is 4.12% (inactive). Besides, in [12], the binding (% of control) was 101% (inactive). For the same compound, the efflux inhibition (fraction of control) in assay [13] is 0.29 (inactive). The differentiation response in assay [15] is 20.8% (inactive).
Regarding `C[C@H]1C[C@H]2[C@@H]3CCC4=CC(=O)C=C[C@]4(C)[C@@]3(Cl)[C@@H](O)C[C@]2(C)[C@@]1(O)C(=O)CO`, the percent of DMSO control GFP in assay [1] was 101% (inactive). Besides, the GFP response vs DMSO in assay [2] and in [4] was 103% (inactive) throughout. Also, the percent response of DMSO control in assay [3] was 106% (inactive). Moreover, in assay [5], the GFP response, % of DMSO is 98.8% (inactive). For the same compound, in [6], the double positive events amounted to 53.7%. Also, the vesicle binding response in assay [6] is 190% (inactive). Further, the inhibition in assay [7] is 4.42% (inactive); in assay [10], -8.65% (inactive); in assay [14] it was 6% (inactive). In addition, the superoxide response (% of plate) in assay [8] was 85.2% (inactive). In [9], the aptamer binding inhibition was 2% (inactive). Further, in assay [11], the response is 4.84% (inactive). In addition, the binding (% of control) in assay [12] was 96.9% (inactive). Further, the efflux inhibition (fraction of control) in [13] was -0.24 (inactive). In addition, the differentiation response in [15] is -9.89% (inactive).
In the case of `Nc1ccc(S(=O)(=O)c2ccc(N)cc2)cc1`, in assay [1], the percent of DMSO control GFP is 100% (inactive). Besides, the GFP response vs DMSO in assay [2] is 102% (inactive); in assay [4] it was 103% (inactive). The percent response of DMSO control in assay [3] is 93% (inactive). In addition, the GFP response, % of DMSO in [5] is 99.3% (inactive). In addition, in assay [6], the double positive events amounted to 63.7%. In addition, in assay [6], the vesicle binding response is 142% (inactive). The inhibition in assay [7] was 8.15% (inactive); in [10], 2.16% (inactive); in assay [14], 5% (inactive). In addition, the superoxide response (% of plate) in [8] was 97.8% (inactive). Besides, the aptamer binding inhibition in [9] was 0% (inactive). For the same compound, the response in assay [11] was -1.03% (inactive). Also, the binding (% of control) in assay [12] is 100% (inactive). For the same compound, the efflux inhibition (fraction of control) in [13] is 0.14 (inactive). For the same compound, the differentiation response in [15] was -5.05% (inactive).

The values are drawn from PubChem BioAssay.
